HIF-2a inh = inhibitors of HIF-2a; 786-0 RCC cells HIF-2a reporter, luciferase luminescence, overnight; inhibition, % at 18.8 µM; 360,000 tested, 0.72% active; AID 624352;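 active = inhibition of the luminescence signal of 40% or more relative to plate controls, in a single-dose primary screen at 18.75 µM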
Mdm2-MdmX inh = disrupts the human Mdm2-MdmX interaction | SaOS-2 split-luciferase Mdm2/MdmX complementation, luminescence | inhibition, % at 8 µM | 330,000 tested, 3% active | AID 485346;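 active = inhibition of at least 50% at 8 µM in the primary screen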
ABHD5-PLIN5 inh = ABHD5-PLIN5 protein interaction inhibition. Q00G26+Q8WTS1. Split G. princeps luciferase complementation, luminescence, 4 h. inhibition, % at 4 µM. 360,000 tested, 0.78% active. AID 602281;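 active = inhibition above the mean inhibition across every tested compound plus 3 SD, cut at about 22% in these data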;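 also: 0% = DMSO only wells and the 100% control is not disclosed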
Peg3 prom inh = Peg3 promoter activity inhibition | HeLa PEG-Prom luciferase reporter, luminescence, overnight | inhibition, % at 20 µM | 360,000 tested, 1.7% active | AID 588405;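 active = inhibition of at least 50% at 20 µM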
KKLEB cytotox = CF airway cell cytotoxicity counter-screen; KKLEB CF airway cells viability, ATPlite luminescence, overnight; active compounds read low; cells stimulated with P. aeruginosa culture filtrate; activity change (cytotoxicity), % at 5 µM; 360,000 tested, 0.36% active;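 active = corrected activity change at or below -50% at 5 µM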
CF NFkB block = inhibitors of cystic fibrosis induced NF-kB; inhibition, % at 5 µM; 360,000 tested, 0.86% active; KKLEB NF-kB-GFP reporter, PAF-induced, GFP fluorescence overnight; AID 588850;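 active = at least 50% inhibition at 5 µM, scaled per plate between neutral and stimulator controls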;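 also: PAF is a Pseudomonas aeruginosa culture filtrate used as stimulus; plate controls were PAF-stimulated DMSO wells for no effect and unstimulated DMSO wells for full effect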
HIF-2a conf = confirmation of HIF-2a inhibitors; shares compounds with HIF-2a inh; 786-0 RCC cells, HIF-2a luciferase reporter luminescence, overnight; inhibition, % at 18.8 µM; 1,800 tested, 56% active; AID 651580;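 active = mean inhibition across four replicates of at least 40 percent at the single tested concentration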
HIF-1a counter = counter-screen for HIF-2a inhibitors: HIF-1a inhibition in MiaPaCa-2 cells. shares compounds with HIF-2a inh. MiaPaCa-2 HIF-1a luciferase reporter, desferoxamine, overnight. inhibition, % at 18.8 µM. 1,800 tested, 72% active;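 active = mean inhibition of the reporter signal across four replicates at the single tested dose of 50% or more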
Starred values were filed as active, the others as inactive; . = not tested or not shown. In the library only some 4.6% were active in any assay of this set; here they are far more common.

SMILES	HIF-2a inh	Mdm2-MdmX inh	ABHD5-PLIN5 inh	Peg3 prom inh	KKLEB cytotox	CF NFkB block	HIF-2a conf	HIF-1a counter
CCOC(=O)c1c(C)nn(-c2ccc(NC(=O)/C=C/C(=O)O)cc2)c1C	74*	-13	0	13	7	-3	48*	30
O=C1C(Cl)=C(N2CCN(Cc3ccccc3)CC2)C(=O)N1Cc1ccccc1	40*	13	-2	44	-8	10	2	26
O=C(Nc1ccc(C(F)(F)F)cc1)N1CCN(c2ccnc3cc(Cl)ccc23)CC1	45*	14	-2	38	-10	-10	16	76*
C/C(=N\NC(=S)Nc1cc(S(=O)(=O)N2CCOCC2)ccc1Cl)c1ccccc1F	70*	34	-7	53*	0	15	25	87*
CCN(CC)C1Oc2cc3c(cc2C(c2cc(OC)c(OC)c(OC)c2)C1C)OCO3 (stereo not drawn)	28	.	-3	-5	-21	45	.	.
N#Cc1cc(O)c(-n2nnc3ccccc32)cc1C#N	12	16	-9	2	-1	3	.	.
NC(c1csc(Nc2nncc3ccccc23)n1)C1CCCCC1 (stereo not drawn)	68*	.	9	113*	-21	8	-6	106*
CC(=O)Nc1ccc(NC(=O)c2cc([N+](=O)[O-])cc([N+](=O)[O-])c2)cc1	6	-11	4	-7	-24	-12	.	.
CC(=O)Nc1sc(C)c(C)c1C(=O)OCC(=O)N(CCC#N)c1cc(C)cc(C)c1	2	-1	7	3	-4	17	.	.
CCOC(=O)C1CCCCN1C(=O)CCc1c(C)nc2ncnn2c1C (stereo not drawn)	63*	-15	0	5	13	6	49*	28
O=C(O)c1cc(N/N=C/c2ccc3c(c2)OCCO3)ccc1Cl	62*	.	-2	-25	10	33	80*	-53
CCCC(NC(=O)CCc1c(C)c2cc3c4c(oc3c(C)c2oc1=O)CCCC4)C(=O)O (stereo not drawn)	52*	-10	0	-47	7	14	67*	50*
COc1ccc(Nc2cc(C)nc3ccc(OC)cc23)cc1	42*	11	7	8	2	-58	17	57*
Cn1ncc2c(=O)[nH]c(N)nc21	2	.	13	14	-16	18	.	.
CCN1/C(=C2\SC(=S)N(Cc3ccccc3)C2=O)Sc2ccccc21	18	13	5	1	2	-4	.	.
Cc1ccc(C2=[N+]([O-])C3(CCCCC3=O)N(O)C2(C)C)cc1 (stereo not drawn)	44*	-12	-1	3	-11	7	21	15
CCCCCOc1ccc(/C=C/c2c([N+](=O)[O-])c(=O)n(C)c(=O)n2C)cc1	42*	43	-4	31	10	0	12	1
COC(=O)COc1ccc(-c2nccc(-c3ccccn3)n2)cc1	71*	9	0	-50	2	-6	91*	64*
CN(C)C(=O)/C(C#N)=C\c1cc(Br)c(Sc2ccc(Cl)cc2)o1	57*	.	7	78*	-22	31	15	103*
CNC(=O)NC(=O)C(C)OC(=O)CCCSc1nc2ccccc2s1 (stereo not drawn)	71*	27	-7	14	-5	-1	84*	63*
CC(C)CC1NC(=O)c2ccc(Cl)cc2-n2c1nc1ccc(Cl)cc1c2=O (stereo not drawn)	.	4	.	.	.	.	.	.
COc1ccc(OCc2cccc(C(=O)NN)c2)cc1	61*	-14	3	-24	3	2	70*	-121
CN(C)/C=C(/C(=O)c1ccccc1)n1cncn1	20	7	2	4	0	5	.	.
c1cc(N2CCOCC2)ccc1-c1ccc2nncn2c1	38*	.	-5	8	-2	-6	17	-14
Cc1cccc(NC(=O)COc2ccc(-c3nn(C)c(=O)c4ccccc34)cc2)c1	-4	36	4	17	-6	-10	.	.
SMILES	HIF-2a inh	Mdm2-MdmX inh	ABHD5-PLIN5 inh	Peg3 prom inh	KKLEB cytotox	CF NFkB block	HIF-2a conf	HIF-1a counter
N#Cc1cccc2c1-c1ccccc1/C2=N/NC(N)=S	48*	17	-9	40	-8	-167	-9	32
O=C(CN1C(=O)NC2(CCCC2)C1=O)N1CCN(c2ccccc2O)CC1	-28	-13	-1	-5	-4	-10	.	.
CCOC(=O)c1sc2nc(N3CCOCC3)c3c(c2c1N)CC(C)(C)N(C)C3	8	-12	9	2	-2	-16	.	.
O=C(COC(=O)c1cc([N+](=O)[O-])ccc1N1CCOCC1)NCc1ccc(Cl)cc1Cl	6	-12	-3	31	2	7	.	.
Cc1ccc2nc(NC(=O)CCCC(=O)O)sc2c1	83*	21	1	46	-10	7	95*	90*
COc1ccc(C(=O)/C=C/C(=O)N(Cc2ccccc2OC)C(C(=O)NC2CCCCC2)c2ccncc2)c(O)c1 (stereo not drawn)	20	-12	1	-119	2	-3	.	.
CCC(C)Sc1ccc([C@H]2N[C@@](Cc3ccccc3)(C(=O)OC)[C@H]3C(=O)N(CC)C(=O)[C@@H]23)cc1OC (stereo partly drawn)	12	9	0	6	6	-6	.	.
Cc1noc(C)c1NC(=O)N(C)C[C@@H]1OCc2cn(nn2)CCCC(=O)N([C@H](C)CO)C[C@H]1C	5	.	7	-13	10	-25	.	.
O=C(c1cc(-c2ccncc2)nc2ccc(Br)cc12)N1CCN(c2ccccn2)CC1	-4	-4	-2	29	-19	-16	.	.
COc1ccc(C(C)(C)C)cc1NC(=O)COc1ccc(-c2nnco2)cc1	20	27	5	8	-5	8	.	.
O=C(Nc1nc(-c2ccc(-c3ccccc3)cc2)cs1)c1cc([N+](=O)[O-])ccc1N1CCOCC1	62*	3	-2	0	-6	-5	-78	-7
O=C(Nc1cccc2ccccc12)c1ccc2sc([C@H]3C[C@H](O)[C@@H](CO)O3)nc2c1	-82	.	-12	-47	7	5	.	.
C[C@]12CC(O)C3C(CCC4=CC(=O)CC[C@@]43C)C1CCC2c1csc(-c2ccccc2)n1 (stereo partly drawn)	4	19	-3	11	-1	18	.	.
COc1ccc(-c2c(-c3ccccc3)c(C(=O)C(=O)NCCCN(C)C)n3ccc4cc(OC)c(OC)cc4c23)cc1OC	88*	38	9	-13	-3	-2	6	101*
COc1ccc([C@H]2C[C@H](O)[C@@H](n3cc(-c4ccc(F)cc4)nn3)CN2Cc2cccs2)cc1	77*	.	-10	69*	-27	39	30	104*

Source: PubChem (several laboratories)
